# Reference: PubChem BioAssay
# Where “and” joins values, the source holds several entries; their conditions need not be identical. Equal values may be shown once. Inconclusive results are not listed. Calls of active or inactive are those of the source. Unless noted, the limit is not given here; nearly all actives have AC50 up to about 26 µM.
# Tests used:
# [1] = viability loss in pontine glioma line – cell-based, SU-DIPG-XVII, MIPE5.0, CellTiter-Glo, qHTS, dose response (AID 1347060); conditions: CellTiter-Glo ATP luminescence;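 as to AC50: cells exposed to compound for 48 hours before viability readout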
# [2] = viability loss in pontine glioma line – cell-based, SU-DIPG-XIII, MIPE4.0, CellTiter-Glo, qHTS, dose response (AID 1347061; cut-off not given, nearly all actives have AC50 up to about 37 µM;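 also: cells exposed to compound for 48 hours before readout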); conditions: CellTiter-Glo ATP luminescence
# [3] = viability loss in pontine glioma line – cell-based, JHH-DIPG-1, MIPE4.0, CellTiter-Glo, qHTS, dose response (AID 1347062; cut-off not given, nearly all actives have AC50 up to about 27 µM;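 as to AC50: cells exposed to compound for two days before readout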); conditions: JHH-DIPG-1 viability, CellTiter-Glo ATP luminescence
# [4] = viability loss in pontine glioma line – cell-based, SU-DIPG-IV, MIPE4.0, CellTiter-Glo, qHTS, dose response (AID 1347063; cut-off not given, nearly all actives have AC50 up to about 30 µM;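 also: compound exposure lasted 48 hours before the viability readout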); conditions: CellTiter-Glo ATP luminescence
# [5] = viability loss in pontine glioma line – cell-based, SU-DIPG-XXV, MIPE5.0, CellTiter-Glo, qHTS, dose response (AID 1347065); conditions: CellTiter-Glo ATP luminescence;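 also: cells exposed to compound for 48 hours before ATP readout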
# [6] = growth inhibition of DIPG cells – cell-based, MIPE5.0 library, qHTS (AID 1347068; cut-off not given, nearly all actives have IC50 up to about 30 µM;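 as to IC50: cells exposed to compound for 48 hours before viability readout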); conditions: SU-DIPG-XXV viability
# [7] = viability loss in pontine glioma line – cell-based, SU-DIPG-XIII, MIPE5.0, CellTiter-Glo, qHTS, dose response (AID 1347064; cut-off not given, nearly all actives have AC50 up to about 23 µM;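 as to AC50: cells exposed to compound for 48 hours before the viability read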); conditions: CellTiter-Glo ATP luminescence
# [8] = growth inhibition of DIPG cells – cell-based, MIPE4.0 library, CellTiter-Glo luminescence, qHTS (AID 1347066; cut-off not given, nearly all actives have AC50 up to about 30 µM;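 also: cells exposed to compound for 48 hours before readout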); conditions: SU-DIPG-VI viability, CellTiter-Glo ATP luminescence
# [9] = JHH-DIPG-1 glioma cell viability, MIPE5.0 library, CellTiter-Glo luminescence, qHTS (AID 1347067); conditions: JHH-DIPG-1 glioma viability, CellTiter-Glo ATP luminescence;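 also: cells exposed to compound for 48 hours before readout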
# [10] = viability loss with induced miR-34 in A549 – imaging, A549 dox-inducible miR-34, nuclei and caspase counts, primary screen (AID 1347080;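 active = compounds whose cell count with miR-34 switched on is under 0.7 times the count with it off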); conditions: A549 miR-34 inducible, Hoechst nuclei count, 48 h
# [11] = MELAS cybrid and Rieske KO viability enhancers – cell-based, MELAS cybrids, Rieske KO mouse fibroblasts, CellTiter-Glo, primary screen (AID 1508586;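 active = mean z-score across replicates of 1.96 or higher in either the MELAS or the Rieske mutant cell line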;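 also: z relative to plate mean and SD of compound and empty wells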); conditions: low glucose
# [12] = compounds altering HSF1 focus formation in cells – imaging, Selleck Cancer Library (AID 1347162; in the data active = plate-normalised HSF1 focus index below about 0.46); conditions: human cells, HSF1 nuclear foci imaging, at 10 µM; SSMD: measured here: HSF1 foci SSMD mean; cell count: measured here: cell number; plate-normalised HSF1 focus index: stronger effect = lower value
# [13] = drug combination growth inhibition, ovarian cancer – cell-based, oncology-focused library, rucaparib conditional, profiling panel (AID 1508598;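 active = normalized viability below 100% at a tested concentration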); conditions: patient-derived ovarian cancer cells, CellTiter-Glo viability, 144 h, stronger effect = lower value
# [14] = stronger effect = lower value, cell number ratio, induced over uninduced
# [15] = measured here: relative caspase fold change +Dox/-Dox
# [16] = measured here: total cells with miR-34 induction, stronger effect = lower value
# [17] = measured here: total cells without miR-34 induction
# [18] = MELAS cybrid survival, CellTiter-Glo 48 h, stronger effect = higher value
# [19] = Rieske KO mouse fibroblast survival, CellTiter-Glo 72 h
compound,measurement,setting,value
C/C=C1\NC(=O)[C@H]2CSSCC/C=C\[C@H](CC(=O)N[C@H](C(C)C)C(=O)N2)OC(=O)[C@H](C(C)C)NC1=O,AC50,[1],0.0833 µM (active)
same,AC50,[2],0.0148 µM (active)
same,AC50,[3],0.0118 µM (active)
same,AC50,[4],0.00935 µM (active)
same,AC50,[5],0.059 µM (active)
same,IC50,[6],3.72 µM (active)
CCCCC(F)(F)[C@@]1(O)CC[C@H]2[C@@H](CC(=O)[C@@H]2CCCCCCC(=O)O)O1,outcome,[1],inactive
same,outcome,[2],inactive
same,outcome,[3],inactive
same,outcome,[7],inactive
same,outcome,[5],inactive
same,outcome,[8],inactive
same,outcome,[9],inactive
same,outcome,[6],inactive
CCN(C(=O)c1c(O)c2c(Cl)cccc2n(C)c1=O)c1ccccc1,AC50,[1],8.33 µM (active)
same,outcome,[2],inactive
same,AC50,[3],14.8 µM (active)
same,outcome,[7],inactive
same,outcome,[8],inactive
same,fold change,[10]; [14],0.884 (inactive)
same,fold change,[10]; [15],0.907
same,cell count,[10]; [16],8690
same,cell count,[10]; [17],9820
same,z-score,[11]; [18],-0.321 (inactive)
same,z-score,[11]; [19],0.483
Cc1c(CN2CCN(S(C)(=O)=O)CC2)sc2c(N3CCOCC3)nc(-c3cnc(N)nc3)nc12,AC50,[1],0.661 µM (active)
same,AC50,[2],0.332 µM (active)
same,AC50,[4],0.0235 µM (active)
same,AC50,[7],0.525 µM (active)
same,AC50,[5],0.166 µM (active)
same,AC50,[8],0.526 µM (active)
same,AC50,[9],1.05 µM (active)
Cc1cc(Nc2nc(N[C@@H](C)c3ccc(F)cc3)c(C#N)cc2F)n[nH]1,AC50,[1],0.934 µM (active)
same,AC50,[2],20.9 µM (active)
same,AC50,[4],5.9 µM (active)
same,AC50,[7],4.68 µM (active)
same,AC50,[5],1.32 µM (active)
same,AC50,[8],23.5 µM (active)
same,AC50,[9],5.9 µM (active)
same,IC50,[6],5.25 µM (active)
O=c1c(O)c(-c2cc(O)c(O)c(O)c2)oc2cc(O)cc(O)c12,outcome,[1],inactive
same,outcome,[2],inactive
same,outcome,[3],inactive
same,outcome,[5],inactive
same,outcome,[8],inactive
same,outcome,[9],inactive
same,fold change,[10]; [14],1.07 (inactive) and 0.861 (inactive) and 0.936 (inactive)
same,fold change,[10]; [15],0.806 and 1.45 and 0.825
same,cell count,[10]; [16],8570 and 8710 and 9810
same,cell count,[10]; [17],8020 and 10100 and 10500
same,z-score,[11]; [18],-0.358 (inactive)
same,z-score,[11]; [19],0.188
Cc1cc(Nc2cc(N3CCN(C)CC3)nc(Sc3ccc(NC(=O)C4CC4)cc3)n2)n[nH]1,AC50,[1],2.95 µM (active)
same,AC50,[2],18.7 µM (active)
same,AC50,[4],2.96 µM (active)
same,AC50,[7],6.61 µM (active)
same,AC50,[5],0.332 µM (active)
same,AC50,[9],10.5 µM (active)
same,IC50,[6],8.33 µM (active)
same,fold change,[10]; [14],0.993 (inactive)
same,fold change,[10]; [15],0.793
same,cell count,[10]; [16],1560
same,cell count,[10]; [17],1580
same,SSMD,[12],-0.956
same,cell count,[12],6720
same,plate-normalised HSF1 focus index,[12],0.958 (inactive)
same,z-score,[11]; [18],2.79 (active)
same,z-score,[11]; [19],1.15
CCOC(=O)[C@@H](N)Cc1ccc(-c2cc(O[C@H](c3ccc(Cl)cc3-n3ccc(C)n3)C(F)(F)F)nc(N)n2)cc1,AC50,[1],11.8 µM (active)
same,outcome,[2],inactive
same,AC50,[4],26.4 µM (active)
same,AC50,[7],20.9 µM (active)
same,AC50,[5],13.2 µM (active)
same,AC50,[8],16.6 µM (active)
same,AC50,[9],13.2 µM (active)
CC(C)C[C@H](CC(=O)O)C(=O)N[C@@H](Cc1c[nH]c2ccccc12)C(=O)N[C@@H](C)c1ccccc1,outcome,[1],inactive
same,outcome,[2],inactive
same,outcome,[3],inactive
same,AC50,[5],16.6 µM (active)
same,outcome,[9],inactive
same,outcome,[6],inactive
Cc1cccc(-c2[nH]c(C(C)(C)C)nc2-c2ccc3nccnc3c2)n1,outcome,[1],inactive
same,AC50,[2],2.35 µM (active)
same,AC50,[4],20.9 µM (active)
same,AC50,[7],9.34 µM (active)
same,AC50,[5],10.5 µM (active)
same,AC50,[8],4.69 µM (active)
same,AC50,[9],5.9 µM (active)
same,outcome,[6],inactive
same,fold change,[10]; [14],1.02 (inactive) and 0.895 (inactive)
same,fold change,[10]; [15],0.491 and 0.704
same,cell count,[10]; [16],4120 and 3500
same,cell count,[10]; [17],4050 and 3910
same,SSMD,[12],1.52
same,cell count,[12],7730
same,plate-normalised HSF1 focus index,[12],1.09 (inactive)
same,z-score,[11]; [18],-0.318 (inactive)
same,z-score,[11]; [19],-0.927
same,viability,"[13]; at 0.000305 µM, OCI-C5x cells, with rucaparib 10 µM, 100% = cells with rucaparib alone",121% (inactive)
same,viability,"[13]; at 0.000305 µM, OCI-C5x cells, without rucaparib",111% (inactive)
same,viability,"[13]; at 0.000305 µM, OCI-P5x cells, with rucaparib 20 µM, 100% = cells with rucaparib alone",101% (inactive)
same,viability,"[13]; at 0.000305 µM, OCI-P5x cells, without rucaparib",95.1% (active)
same,viability,"[13]; at 0.00122 µM, OCI-C5x cells, with rucaparib 10 µM, 100% = cells with rucaparib alone",106% (inactive)
same,viability,"[13]; at 0.00122 µM, OCI-C5x cells, without rucaparib",112% (inactive)
same,viability,"[13]; at 0.00122 µM, OCI-P5x cells, with rucaparib 20 µM, 100% = cells with rucaparib alone",100% (active)
same,viability,"[13]; at 0.00122 µM, OCI-P5x cells, without rucaparib",98.3% (active)
same,viability,"[13]; at 0.00488 µM, OCI-C5x cells, with rucaparib 10 µM, 100% = cells with rucaparib alone",120% (inactive)
same,viability,"[13]; at 0.00488 µM, OCI-C5x cells, without rucaparib",113% (inactive)
same,viability,"[13]; at 0.00488 µM, OCI-P5x cells, with rucaparib 20 µM, 100% = cells with rucaparib alone",99.5% (active)
same,viability,"[13]; at 0.00488 µM, OCI-P5x cells, without rucaparib",98.9% (active)
same,viability,"[13]; at 0.0195 µM, OCI-C5x cells, with rucaparib 10 µM, 100% = cells with rucaparib alone",119% (inactive)
same,viability,"[13]; at 0.0195 µM, OCI-C5x cells, without rucaparib",116% (inactive)
same,viability,"[13]; at 0.0195 µM, OCI-P5x cells, with rucaparib 20 µM, 100% = cells with rucaparib alone",103% (inactive)
same,viability,"[13]; at 0.0195 µM, OCI-P5x cells, without rucaparib",95% (active)
same,viability,"[13]; at 0.0781 µM, OCI-C5x cells, with rucaparib 10 µM, 100% = cells with rucaparib alone",121% (inactive)
same,viability,"[13]; at 0.0781 µM, OCI-C5x cells, without rucaparib",111% (inactive)
same,viability,"[13]; at 0.0781 µM, OCI-P5x cells, with rucaparib 20 µM, 100% = cells with rucaparib alone",101% (inactive)
same,viability,"[13]; at 0.0781 µM, OCI-P5x cells, without rucaparib",97.3% (active)
same,viability,"[13]; at 0.313 µM, OCI-C5x cells, with rucaparib 10 µM, 100% = cells with rucaparib alone",119% (inactive)
same,viability,"[13]; at 0.313 µM, OCI-C5x cells, without rucaparib",111% (inactive)
same,viability,"[13]; at 0.313 µM, OCI-P5x cells, with rucaparib 20 µM, 100% = cells with rucaparib alone",112% (inactive)
same,viability,"[13]; at 0.313 µM, OCI-P5x cells, without rucaparib",102% (inactive)
same,viability,"[13]; at 1.25 µM, OCI-C5x cells, with rucaparib 10 µM, 100% = cells with rucaparib alone",124% (inactive)
same,viability,"[13]; at 1.25 µM, OCI-C5x cells, without rucaparib",117% (inactive)
same,viability,"[13]; at 1.25 µM, OCI-P5x cells, with rucaparib 20 µM, 100% = cells with rucaparib alone",121% (inactive)
same,viability,"[13]; at 1.25 µM, OCI-P5x cells, without rucaparib",98.6% (active)
same,viability,"[13]; at 5 µM, OCI-C5x cells, with rucaparib 10 µM, 100% = cells with rucaparib alone",139% (inactive)
same,viability,"[13]; at 5 µM, OCI-C5x cells, without rucaparib",142% (inactive)
same,viability,"[13]; at 5 µM, OCI-P5x cells, with rucaparib 20 µM, 100% = cells with rucaparib alone",120% (inactive)
same,viability,"[13]; at 5 µM, OCI-P5x cells, without rucaparib",90.7% (active)
CCNC(=O)[C@H]1O[C@@H](n2cnc3c(N)nc(NCCc4ccc(CCC(=O)O)cc4)nc32)[C@H](O)[C@@H]1O,outcome,[1],inactive
same,outcome,[2],inactive
same,outcome,[3],inactive
same,outcome,[5],inactive
same,outcome,[8],inactive
same,outcome,[9],inactive
same,outcome,[6],inactive
Cc1cccc(-c2[nH]c(C(C)(C)C)nc2-c2ccc3c(c2)OCO3)n1,AC50,[1],3.72 µM (active)
same,AC50,[2],0.526 µM (active)
same,AC50,[4],6.62 µM (active)
same,AC50,[7],2.63 µM (active)
same,AC50,[5],2.95 µM (active)
same,AC50,[9],1.18 µM (active)
same,IC50,[6],3.72 µM (active)
same,fold change,[10]; [14],0.974 (inactive)
same,fold change,[10]; [15],0.464
same,cell count,[10]; [16],3490
same,cell count,[10]; [17],3590
same,z-score,[11]; [18],-0.251 (inactive)
same,z-score,[11]; [19],-1.59
Nc1ccc(C(=O)c2cc3c(ccc4ccccc43)[nH]2)cc1,AC50,[1],3.82 µM (active)
same,AC50,[2],23.5 µM (active)
same,AC50,[3],8.33 µM (active)
same,AC50,[5],2.15 µM (active)
same,AC50,[9],5.39 µM (active)
Nc1nc(NCCNc2ncc(-n3ccnc3)c(-c3ccc(Cl)cc3Cl)n2)ccc1[N+](=O)[O-],AC50,[1],11.8 µM (active)
same,outcome,[2],inactive
same,AC50,[4],5.26 µM (active)
same,AC50,[7],13.2 µM (active)
same,AC50,[5],8.33 µM (active)
same,AC50,[9],11.8 µM (active)
same,outcome,[6],inactive
